Data from PubChem BioAssay (NCI).
This is part of a sample that, as a whole, favours compounds with a hit. Of some 79,000 tested, about 15% had one in any assay. The source made the active and inactive calls. No stated cut-off is given here; in the data, active means growth inhibition above about 70%; inactive means the rest.

What was measured:
[1] = NCI Yeast Anticancer Drug Screen. Data for the rad50 strain (AID 155);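 further: 0% = growth of vehicle-only cultures of the same strain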; conditions: S. cerevisiae rad50 strain growth inhibition; at 50.0 µM; stronger effect = higher value
In short: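 Relative growth inhibition (compound vs vehicle) was measured in yeast with a defined repair-gene alteration.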

[2] = NCI Yeast Anticancer Drug Screen. Data for the mec2-1 strain (AID 157); conditions: S. cerevisiae mec2-1 strain, at 50.0 µM, stronger effect = higher value
In short: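 Using mec2-1 yeast: add compound, measure growth, express inhibition versus vehicle-treated cultures.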

[3] = NCI Yeast Anticancer Drug Screen. Data for the sgs1 mgt1 strain (AID 161);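 further: 0% = growth of cultures given vehicle only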; conditions: S. cerevisiae sgs1 mgt1 strain, at 50.0 µM, stronger effect = higher value
In short: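 Yeast cells carrying a defined DNA-repair defect were exposed to test compounds. Growth inhibition was measured relative to vehicle-treated controls.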

[4] = NCI Yeast Anticancer Drug Screen. Data for the cln2 rad14 strain (AID 165);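 further: 0% = growth equal to vehicle treated cultures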; conditions: S. cerevisiae cln2 rad14 strain, at 50.0 µM, stronger effect = higher value
In short: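 Yeast strain cln2 rad14, bearing defects in cell cycle control and DNA repair, serves as the test system; values reflect growth inhibition compared with vehicle.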

[5] = NCI Yeast Anticancer Drug Screen. Data for the bub3 strain (AID 167); conditions: S. cerevisiae bub3 mutant strain, at 50.0 µM, stronger effect = higher value
In short: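 Screening used yeast with an engineered genetic alteration affecting cell cycle control. Compound-exposed cultures were compared with vehicle cultures, and reduced growth was taken as inhibition.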

[6] = NCI Yeast Anticancer Drug Screen. Data for the mlh1 rad18 strain (AID 175); conditions: S. cerevisiae mlh1 rad18 strain growth inhibition; at 50.0 µM; stronger effect = higher value
In short: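 Steps: expose repair-defective yeast to compound; measure growth; express inhibition against vehicle-treated controls.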

Measured: growth inhibition

COc1ccccc1Br
inactive: [1] -3.55% | [2] 0.85% | [3] -2% | [4] -15.3% | [5] -32.1% | [6] -4%

Cc1cc(-n2cnc3c(N(CCO)CCO)ncnc32)ccc1[N+](=O)[O-]
inactive: [1] 10.1% | [2] -8.5% | [3] -3.95% | [4] -1.9% | [5] 0.5% | [6] -5.8%

CC(C)=CCCc1cc(-c2cc(CCC=C(C)C)nc(N)n2)nc(N)n1
inactive: [1] 3.5% | [2] -10.9% | [3] -3.2% | [4] -7.1% | [5] -22.9% | [6] 15.1%

O=C1OI(OI2OC(=O)c3ccccc32)c2ccccc21 (tested in a mixture with another compound)
inactive: [1] 11.7% | [2] -9.6% | [3] -19.1% | [4] -9.85% | [5] 17.9% | [6] 9.45%

O=C(O)c1ccc(-c2nn[nH]n2)cc1
inactive: [1] -0.85% | [2] -10.1% | [3] -4% | [4] -11.8% | [5] -18.9% | [6] -15.2%

O=C(Nc1ccccc1C(=O)O)C(=O)C(C(=O)c1ccccc1-c1ccccc1)C1OC(=O)c2ccccc21 (stereo not given)
inactive: [1] 26.1% | [2] 5.65% | [3] 4.2% | [4] -38.6% | [5] 6.25% | [6] 13.9%

c1ccc2c(c1)C[N+]1(CCCCCC1)C2
inactive: [1] 7% | [2] 6.05% | [3] 11% | [4] -10.3% | [5] 1.05% | [6] 10.7%

CNC(=O)NC1C(CO)OC2OC(C)(C)OC21 (stereo not given)
inactive: [1] 6.5% | [2] 5.25% | [3] 10.4% | [4] -35.3% | [5] -9.85% | [6] 2.55%

C1=C(Oc2ccccc2)C2CC1C1CCCC21 (stereo not given)
inactive: [1] -7.85% | [2] -21.4% | [3] -2.65% | [4] 2.05% | [5] -5.95% | [6] 1.85%

O=C(/C=C(\C(=O)c1cccs1)c1cccs1)c1ccc(C(=O)/C=C(\C(=O)c2cccs2)c2cccs2)cc1
inactive: [1] 3.6% | [2] -23.9% | [3] 19% | [4] -25.1% | [5] -15.6% | [6] -5.85%

O=C(Cc1ccccc1CCO)NCCc1ccccc1
inactive: [1] 5.35% | [2] 1.55% | [3] -32.9% | [4] 24.8% | [5] -21.8% | [6] -14.9%

COc1ccc(C2OC2C(=O)c2ccccc2)cc1 (stereo not given)
inactive: [1] 6.75% | [2] 0.7% | [3] 19.4% | [4] -14.2% | [5] 12.3% | [6] -1.25%

O=c1[nH]c2nc(Cl)nc(Cl)c2[nH]1
inactive: [1] 28.4% | [2] 5.55% | [3] 11.4% | [4] 12.1% | [5] 8.3% | [6] 45%

O=C(Oc1c([N+](=O)[O-])cc(-c2ccccc2)cc1[N+](=O)[O-])c1ccccc1
inactive: [1] 22.7% | [2] 18.1% | [3] 9.05% | [4] 13.1% | [5] 20.1% | [6] 35.6%

O=C(C(CO)c1ccccc1)N1CCOCC1 (stereo not given)
inactive: [1] -10.3% | [2] -15.4% | [3] -3.45% | [4] -23.4% | [5] 4.35% | [6] 2.55%

NC(=O)SCC(=O)Nc1ccc2cccc3c2c1CC3
inactive: [1] 66.2% | [2] 60.3% | [4] 61.6%
active: [3] 80% | [5] 74.3% | [6] 85.2%

Nc1ccncc1CCc1ccccc1
inactive: [1] 5.5% | [2] -16.2% | [3] -2.05% | [4] 12.8% | [5] -18% | [6] 3.1%

O=C1c2ccccc2C(=O)N1CCc1ncc(-c2ccccc2)[nH]1
inactive: [1] -16.4% | [2] 7.85% | [3] -16.1% | [4] 12.4% | [5] 1.1% | [6] 1.9%

CC(C)C(=O)C(F)(F)F
inactive: [1] 14.3% | [2] 2.45% | [3] -21.3% | [4] 6.45% | [5] 28.6% | [6] -2.3%

COc1cccc2cc(-n3nnc4ccccc43)c(=O)oc12
inactive: [1] -8.6% | [2] 18.1% | [3] 4.6% | [4] 7.6% | [5] 25.8% | [6] 9.85%
